46 compounds from PubChem BioAssay AID894 (National Center for Advancing Translational Sciences (NCATS), 2007) can be followed below.

Values joined by “and” are separate entries in the source; they are usually repeats but may differ in a detail not shown here. Equal entries are not always repeated. The whole screen tested about 150,000 compounds, of which about 6,500 (4.3%) were called active. Another 12% or so got no clear call; they are omitted. The sample holds actives, similar compounds and a random draw of the others, so the mix is not that of the screen. Calls come from the whole dose curve; as a rule, active = well fitted inhibition curve with a large enough effect (not every such curve was filed as active); inconclusive = small, poorly fitted or top-dose-only effect, or another doubt; inactive = no such curve, though single readings can be large or run the other way. Some compounds were tested as several samples or in several runs, with calls that do not always agree.
% is set by controls: 0 for no effect and ±100 for the full control effect; potency is the fitted concentration of half-maximal effect.

15-hydroxyprostaglandin dehydrogenase [NAD(+)] (Homo sapiens), sequence (P15428 whole entry, looked up): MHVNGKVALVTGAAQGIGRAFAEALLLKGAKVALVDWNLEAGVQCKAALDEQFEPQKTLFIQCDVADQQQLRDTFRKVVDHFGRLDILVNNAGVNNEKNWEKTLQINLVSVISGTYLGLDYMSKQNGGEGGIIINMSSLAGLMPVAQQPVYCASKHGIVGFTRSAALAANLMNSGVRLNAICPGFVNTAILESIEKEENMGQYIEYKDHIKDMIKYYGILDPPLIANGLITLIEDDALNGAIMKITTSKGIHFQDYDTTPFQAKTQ

The assay deals with 15-hydroxyprostaglandin dehydrogenase [NAD(+)] (Homo sapiens) (UniProt P15428). As to the kind of experiment: qHTS Assay for Inhibitors of HPGD (15-Hydroxyprostaglandin Dehydrogenase). As to conditions: purified HPGD, NADH fluorescence kinetic, PGE2 substrate; activity change, negative = inhibition: stronger effect = lower value. In outline:
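NADH formation kinetics: reaction with 30 uM PGE2 and 1 mM NAD+ (final), 20 nM enzyme, Tris-HCl pH 8 with Tween 20, after 15 min compound preincubation at room temperature. Fluorescence change, last versus first of five reads.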
In general terms: qHTS replaces the single test concentration by a dilution series.
As for `CCC(C)NC(=O)c1ccccc1NC(=O)c1ccccc1N(C)S(C)(=O)=O` (configuration not stated), the activity change, negative = inhibition was 1.34% (inactive). For the compound `O=C(/C=C/c1ccc(Cl)cc1Cl)NCc1ccco1`, the Potency was 15.8 µM (active).

As for `Clc1ccccc1-c1cc(COc2ccc3ccccc3c2)no1`, the activity change, negative = inhibition was -25.6% (inactive). For the compound `O=C(c1ccc(S(=O)(=O)N2CCOCC2)cc1)N1CCN(c2ccccc2)CC1`, the activity change, negative = inhibition was -5.22% (inactive).

With `CCOc1c(Br)cc(/C=C2\C(=O)N(CCC#N)N=C2C)cc1OC`, the Potency is 5.01 µM (active). As to `COc1cccc(NC(=S)NCc2ccco2)c1`, the Potency is 11.2 µM (active). On to `COc1ccc(Nc2cc(C)nc(-n3nc(C)cc3C)n2)cc1`, for which the activity change, negative = inhibition was -0.842% (inactive).

For the compound `CC1CN(C(=O)c2ccc3c(c2)OCO3)OC(c2ccccc2)O1` (configuration not stated), the activity change, negative = inhibition is -4.25% (inactive). Take `CSc1nc(C)cc(SC(C(C)=O)C(=O)Nc2ccccc2)n1` (configuration not stated): the Potency was 25.1 µM (active). With `O=C(Nc1cccc2ncccc12)C(Cl)(Cl)Cl`, the activity change, negative = inhibition is -18.4% (inactive). The same measure, in the same setting: under `COc1cccc(/C=N\NC(=O)C2=NNC(=O)C2C)c1O` (configuration not stated) stands -11.9% (inactive). Turning to `CN(C)c1ccc(C(CNC(=O)c2ccc(F)cc2)c2c[nH]c3ccccc23)cc1` (configuration not stated), the activity change, negative = inhibition is -5.43% (inactive).

As for `COc1cccc(N(CC(=O)N2CCc3ccccc3C2)S(C)(=O)=O)c1`, the activity change, negative = inhibition is -5.24% (inactive). Turning to `CCCc1[nH]nc2c1C(C1CC=CCC1)C(C#N)=C(N)O2` (configuration not stated), the activity change, negative = inhibition was -1.94% (inactive).

As for `CC1CCCN(CCOCCOc2ccccc2-c2ccccc2)C1` (configuration not stated), the activity change, negative = inhibition is -3.59% (inactive). Same read-out and setting: under `Cc1cccc(NC(=O)c2sc3nc4c(c(-c5ccco5)c3c2N)CCC4)c1` stands -21.6% (inactive); under `CC(NC(=O)c1ccc(Cl)cc1)C(=O)N1CCCCC1` (configuration not stated), -4.27% (inactive); under `CCc1ccc(NC(=O)C(C)OC(=O)/C=C/c2cccc([N+](=O)[O-])c2)cc1` (configuration not stated), -2.79% (inactive). Consider `C=CCNC(=S)NNC(=O)COc1c(Cl)cc(Cl)cc1Cl`, for which the activity change, negative = inhibition is -21.2% (inactive). As for `COc1cc(OC)c(-n2c(C)cc(C=O)c2C)cc1Cl`, the Potency was 3.55 µM (active).

With `CCCCCC(O)c1cccc(OCc2ccc3ccccc3n2)c1` (configuration not stated), the Potency was 14.1 µM (active); the activity change, negative = inhibition is -26.2% (inactive) and -5.68% (inactive). On to `C/C(=C\C(=O)c1ccc(Br)cc1)N1CCCCC1`, for which the activity change, negative = inhibition is -21.6% (inactive). The same measure, in the same setting: under `Cc1ccc(CC2S/C(=C(/C#N)C(=O)N3CCOCC3)N(c3ccccc3)C2=O)cc1` (configuration not stated) stands -13.9% (inactive). Consider `COC(=O)c1c(NC(=O)CN2C(=O)NC(CCc3ccccc3)C2=O)sc2c1CCCCC2` (configuration not stated), for which the activity change, negative = inhibition is -23.3% (inactive). Consider `NS(=O)(=O)c1ccc(N=Cc2ccc(Br)s2)cc1`, for which the activity change, negative = inhibition was -0.454% (inactive). As for `COc1ccc(N2CCN(c3ccc([N+](=O)[O-])cc3Cl)CC2)cc1`, the activity change, negative = inhibition is -1.48% (inactive). Consider `O=C(Cc1ccccc1)NNS(=O)(=O)c1ccc([N+](=O)[O-])cc1`, for which the activity change, negative = inhibition was -13.6% (inactive). Take `COc1ccc(C(=O)Nc2c(Cl)cc(Cl)cc2C(=O)N2CCC(C)CC2)cc1`: the activity change, negative = inhibition is -13.4% (inactive). Take `CCCN=C1NC(=O)C(CC(=O)NCCc2ccc(OC)c(OC)c2)S1` (configuration not stated): the activity change, negative = inhibition was -5.13% (inactive). For `COc1ccc(-c2cc(C(=O)NCc3ccco3)no2)cc1OC`, the activity change, negative = inhibition was -10.4% (inactive).

On to `C=CC1=C2C=C(C3CC3)N(C(CO)CO)C=C2C(=O)C(C)(OC(=O)c2ccco2)C1=O` (configuration not stated), for which the activity change, negative = inhibition was -2.61% (inactive). Take `O=C(Cc1cc(=O)[nH][nH]1)N/N=C/c1ccccc1[N+](=O)[O-]`: the activity change, negative = inhibition was -14.9% (inactive). For `CCS(=O)(=O)N1Cc2ccccc2CC1C(=O)Nc1nc2ccc(F)cc2s1` (configuration not stated), the activity change, negative = inhibition was -14% (inactive). In the case of `O=C(Oc1ccccc1)c1ccc2nccnc2c1`, the activity change, negative = inhibition is -13% (inactive).

Turning to `Cc1nn(Cc2ccccc2)c(Cl)c1C(=O)OC1CCOC1=O` (configuration not stated), the Potency was 15.8 µM (active).

For `COc1ccc(Br)cc1CN(C)CC(=O)Nc1cc(Cl)cc(Cl)c1`, the activity change, negative = inhibition was -12.1% (inactive). Take `COc1cc2c3c(c1)/C(=C1/SC(=S)NC1=O)C(=O)N3C(C)(C)C=C2C`: the activity change, negative = inhibition was -26.1% (inactive).

For the compound `COC(=O)c1onc(-c2c(OC)cc(OC)cc2OC)c1C(=O)OC`, the activity change, negative = inhibition is -3.93% (inactive). Still for that read-out and setting: under `O=C(COC(=O)c1cc2c(s1)CCCC2)NCc1ccccc1Cl` stands -9.08% (inactive).

Turning to `O=C(CSc1nc2c(cnn2-c2ccc(F)cc2)c(=O)[nH]1)N1CCCCCC1`, the Potency was 15.8 µM (active). Regarding `COC(C(=O)NCc1ccccc1C)c1ccccc1` (configuration not stated), the activity change, negative = inhibition is -8.94% (inactive). On to `CC(Sc1nnc2c(n1)C1CCC2(C)C1(C)C)C(=O)Nc1ccccc1` (configuration not stated), for which the activity change, negative = inhibition is -10.3% (inactive). For `CCN(C(=O)CSc1ncn[nH]1)c1cccc2ccccc12`, the activity change, negative = inhibition was -11.5% (inactive). With `Cc1noc(C)c1S(=O)(=O)N1CCCC(C(=O)Nc2nccs2)C1` (configuration not stated), the Potency was 35.5 µM (active).

In the case of `CC(Oc1ccccc1F)C(=O)NN` (configuration not stated), the activity change, negative = inhibition is -6.91% (inactive). For the compound `CCCCC(=O)Nc1ccc2c(c1)OCCO2`, the Potency is 25.1 µM (active).
